Bioassay records: PubChem BioAssay, National Center for Advancing Translational Sciences (NCATS)
Shown are actives, neighbours in structure and some others; about 7.5% of the full set was active somewhere.
B2AR arrestin = beta2AR (human) beta-arrestin recruitment activity | 0.02% of 330,000 active | Potency, µM (series often up to 46.1 µM), without a hit: at the highest dose activation, usual class: activators | P07550 | beta-arrestin recruitment to beta2AR, cell-based reporter | AID 492947;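 further: potency means the concentration at half of the fitted maximal effect; 0% = DMSO controls and full agonism = EC100 isoproterenol or metaproterenol; nearly all actives have a fitted effect of over 65% in size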
Gal4-VP16 FLuc = counter-screen for ROR gamma inhibitors: Gal4-VP16 reporter. Drosophila S2 Gal4-VP16 UAS-luciferase, luminescence, 20 h. Potency, µM (highest dose often 53.6 µM), for the others: at the highest dose activity, negative = inhibition, hits mostly inhibitors. 3.5% of 310,000 active;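 further: Gal4-VP16 expression switched on by copper sulfate through the metallothionein promoter; potency means the concentration at half of the fitted maximal effect; nearly all actives have a fitted effect of over 50% in size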
ELG1 repair inh = inhibitors of ELG1-dependent DNA repair in HEK293T cells. Potency, µM (doses to about 46.1 µM), for inactives: at the highest dose activity change, negative = inhibition, usual class: inhibitors. 2.3% of 330,000 active. HEK293T ELG1-luciferase reporter, luminescence, 16 h; DNA damage induced by 5-fluorouridine; further: potency means the concentration at half of the fitted maximal effect; nearly all actives have a fitted effect of over 55% in size
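Reporter activity after DNA damage by 5-fluorouridine is monitored. Compound-treated cells incubate 16 hr at 37 °C, then ONE-Glo is added for 30 min before luminescence reading.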
RORgamma inh = blocks mouse ROR gamma transcriptional activity. P51450. 5.4% of 310,000 active. Potency, µM (highest dose often 53.6 µM), for the others: at the top dose activity change, negative = inhibition, actives largely listed as inhibitors. Drosophila S2 Gal4-RORgamma UAS-luciferase reporter, 20 h; further: potency means the concentration at half of the fitted maximal effect; nearly all actives have a fitted effect of over 60% in size
Target sequence (P51450 whole entry, looked up, the tested form may be a part): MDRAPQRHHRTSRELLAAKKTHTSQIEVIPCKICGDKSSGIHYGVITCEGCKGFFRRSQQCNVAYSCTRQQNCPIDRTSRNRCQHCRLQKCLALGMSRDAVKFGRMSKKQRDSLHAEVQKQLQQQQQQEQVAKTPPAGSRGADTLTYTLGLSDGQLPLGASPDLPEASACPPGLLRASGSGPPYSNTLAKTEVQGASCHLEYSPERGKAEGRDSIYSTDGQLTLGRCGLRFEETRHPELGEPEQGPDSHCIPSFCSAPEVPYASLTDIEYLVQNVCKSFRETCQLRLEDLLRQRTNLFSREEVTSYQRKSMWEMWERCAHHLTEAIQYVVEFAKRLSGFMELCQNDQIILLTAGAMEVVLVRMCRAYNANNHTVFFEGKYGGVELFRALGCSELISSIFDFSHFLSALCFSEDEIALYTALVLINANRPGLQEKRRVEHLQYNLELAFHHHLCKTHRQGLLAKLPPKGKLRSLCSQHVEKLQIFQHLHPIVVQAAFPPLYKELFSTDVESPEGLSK
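Drosophila S2 cells stably expressing Gal4-DBD/mouse RORγ fusion under metallothionein promoter plus UAS-luciferase; compound 1 h, then 700 uM CuSO4 induction for 20 h at ambient temperature; inhibition read as reduced luminescence.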
TSHR antagonist = blocks TSH signaling through the human TSH receptor | P16473 | TSHR-expressing cells, TSH-stimulated cAMP HTRF, 2 h; stronger effect = lower value | activity change, negative = inhibition, % at 11.5 µM | 0.2% of 330,000 active;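 active means activity change below a set negative limit, meaning inhibition stronger than a set level, cut at about -70% in these data; inconclusive means activity change between two set negative limits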
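Cell-based HTRF cAMP assay; TSHR cells + compound, TSH EC80 (4nM final), 2 h, 37 deg C. Lysis with anti-cAMP cryptate and cAMP-d2, 30 min RT, read 665/620 nm.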
* hit, by the source's call; ? = inconclusive; nt = no result given; [ ] = another dose, or the depositor's remark. Unless noted, the call rests on the fitted dose curve; in most records, active means well fitted curve in the direction sought with a large enough effect; inconclusive means small, poorly fitted or top-dose-only effect, or another doubt; inactive means no such curve, though single readings can be large; an effect the other way counts as inactive or inconclusive. Unless noted, on the % scale 0 is the no-effect control and ±100 the full control effect.

SMILES | B2AR arrestin | Gal4-VP16 FLuc | ELG1 repair inh | RORgamma inh | TSHR antagonist
CCN(CC(=O)NCc1ccc(Cl)cc1)C(=O)CCc1ccccc1O | -0.5% | 2.7% | -12.6% | 19.2% | -0.4
CCOc1ccc(-c2c(C(=O)N/N=C/c3ccc(C)s3)nnn2-c2nonc2N)cc1 | 0.2% | 2.82µM* | -24.3% | 2.24µM* | 5.2
COc1cc(-c2cc(C(=O)Nc3cc(S(=O)(=O)N4CCOCC4)ccc3O)c3ccccc3n2)cc(OC)c1OC | -0.9% | nt | 14.6µM* | nt | -19.0
CNC(=S)NNC(=O)COc1ccccc1C | -0.2% | 10µM* | -3.4% | 7.08µM* | 2.9
COc1ccccc1CNCC(=O)Nc1cc(S(=O)(=O)N2CCOCC2)ccc1Cl | -0.1% | nt | 20.6µM* | nt | -16.4
Oc1ccc(-c2n[nH]c(=S)n2Cc2ccco2)cc1 | -0.7% | -0.8% | 17.6% | -44.3% | -12.0
CCn1c(C2CCN(Cc3ccccc3)CC2)n[nH]c1=S | 0.2% | -3.1% | 0.3% | -29.5% | -6.9
COC(=O)c1sccc1NC(=O)c1ccc(OC)cc1 | 0.0% | -0.2% | 26.4% | -32.2% | -12.0
COc1cccc(OC)c1C(=O)NC(=S)Nc1cc(-c2nc3ccccc3[nH]2)ccc1Cl | -0.7% | 2.2% | 8.2µM* | 37.2% | 15.4
CCn1nc([N+](=O)[O-])c(C(C#N)c2nc3cc(C(F)(F)F)ccc3s2)c(Cl)c1=O (stereo not given) | 0.1% | ? | -9.0% | ? | -88.2*
Cc1cccc(-n2c(=S)[nH]c3c(oc4ccccc43)c2=O)c1 | 0.2% | 4.47µM* | ? | 2.82µM* | 26.0
O=C(Nc1ccc(Cc2ccncc2)cc1)c1ccc(S(=O)(=O)N2CCCC2)cc1 | 0.0% | 11.2µM* | 2.91µM* | ? | -19.8
CCCNC(=O)CN1C(=O)NC(c2ccccc2)(c2ccccc2)C1=O | -0.4% | -7.0% | 5.3% | -1.1% | -11.9
CS(=O)(=O)N1CCN(c2ccccc2NC(=O)c2ccc(-c3ccc(Br)cc3)o2)CC1 | -0.2% | -3.6% | 14.6µM* | 22.2% | -7.1
O=C(Nc1cccc(F)c1)c1ccc(S(=O)(=O)N2CCCCC2)cc1 | -0.6% | -1.9% | ? | 61.1% | -4.4
CC(C)(C)c1ccc(C2CC2C(=O)N/N=C\c2ccc[nH]2)cc1 (stereo not given) | 0.4% | 6.31µM* | ? | 10µM* | -7.8
CN(C)c1ccc(-c2nc(NCc3cccnc3)c3ccccc3n2)cc1 | nt | 14.1µM* | nt | ? | nt
O=C(O)c1cc2c(cn1)[nH]c1ccccc12 | -0.3% | -25.0% | ? | -21.4% | 33.0
Cc1cc(O)c2c(c1)OC1(C)CCC3C(C)(C)CCCC34COC2C14 (stereo not given) | nt | ? | nt | 3.2% | nt
CC(CCC(=O)O)C1CCC2C3CC[C@H]4CC(O)CC[C@@]4(C)C3C=C[C@]12C (stereo not given in full) | nt | -26.3% | nt | -36.7% | nt
O=C1OC(c2ccccc2)Cc2cc(C(=O)N3CCN(c4ccc(F)cc4)CC3)ccc21 (stereo not given) | -0.3% | nt | -14.6% | nt | -19.7
CC(=O)NC(C(=O)O)C(C)(C)SN=O (stereo not given) | nt | 0.3% | nt | 3.5% | nt
O=C(N/C(=C\c1ccccc1)C(=O)N1CCCCC1)c1ccc(Br)o1 | 0.0% | -4.2% | -14.7% | 8.9% | 3.8
CC(C)C[C@H](NC(=O)c1nc[nH]c1C(=O)N[C@@H](CCCCNC(=O)OC(C)(C)C)C(=O)OC(C)(C)C)C(=O)OCc1ccccc1 | -0.6% | ? | ? | 7.08µM* | -5.7
O=C(NCc1ccccc1Cl)C1CCN(S(=O)(=O)N2CCCCCC2)CC1 | -0.6% | -4.7% | 18.4µM* | ? | 2.3
CN1C2Cc3c(n(C)c4ccccc34)C1CC=C2CO (stereo not given) | 0.2% | nt | -0.4% | nt | -5.3
CCc1nnc(N/N=C/c2ccc(O)c(OC)c2)n1N | -2.9% | 12.6µM* | -7.4% | 15.8µM* | -8.2
